Screening results: PubChem BioAssay, several laboratories
Sampled rows, rich in hits. Any-hit rate of the full collection: about 12%.
ROMK primary – modulates human ROMK potassium channel activity; Tet-inducible ROMK, thallium flux fluorescence; actives lie on both sides; B-score at 10 µM; P48048; actives 2% (n = 130,000);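 active = signal ratio slope over the read window, or its plate-corrected B-score, at least 3 SD from the plate mean, either direction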;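 note: B-score of the F/F0 ratio slope over 7 to 12 s after thallium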
Cl transport mod – KCC2 (human) Cl- transport modulation | actives 2.2% (n = 190,000) | AID 1456 | B-score of Tl+ flux slope (higher = more flux/activation; lower = inhibition) at 10 µM | KCC2 cells, thallium flux FluoZin-2 fluorescence | Q9H2X9;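 active = thallium flux slope and its plate-corrected score both differing from the plate sample mean at a set confidence after two filtering rounds, in either direction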;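 note: slope of fluorescence scaled to starting intensity during 10 to 20 s after thallium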
Lmaj promast – Leishmania major promastigote growth inhibition; Leishmania major promastigotes, resazurin fluorescence viability; inhibition, % at 10 µM; actives 9% (n = 200,000); AID 1063; in the data active = inhibition above about 50%;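 note: promastigotes grown with compound for 44 hours at 28 °C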
WT yeast gro inh – growth inhibition of WT yeast, mitochondrial fusion screen; mitochondrial fusion phenotypic screen, WT strain; inhibition, % at 10 µM; actives 2.1% (n = 190,000); AID 1362; in the data active = inhibition above about 58%; tested in S. cerevisiae
m-calpain inh – inhibitors of pig calpain II; actives 0.37% (n = 220,000); purified calpain II, fluorogenic peptide substrate, 30 min; inhibition, % at 16 µM;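 active = inhibition above about 50%, limit read from the data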
A number is an active result; . = inactive; / = no result given.

SMILES | ROMK primary | Cl transport mod | Lmaj promast | WT yeast gro inh | m-calpain inh
CCc1ccc(-c2nn(-c3ccccc3)cc2C2SCC(=O)N2Cc2ccco2)cc1 (configuration not stated) | . | . | 98.1 | / | .
CC1CC(=O)N(c2ccc(NCc3ccccc3Cl)c([N+](=O)[O-])c2)C1=O (configuration not stated) | . | . | 68 | . | .
N#CCCN(C(=O)CSc1ccc2c(c1)OCCO2)c1ccc(F)cc1 | / | . | 86.9 | . | .
C=CCCc1ccc(C#N)c(SCc2c(C(=O)OCC)c3cc(OC(C)=O)c(Br)cc3n2C)n1 | / | . | 63.7 | . | .
CC1(C)CC(N2CCN(c3ccccc3)CC2)=CC(=[N+]2CCCC2)C1 | / | . | 99 | . | .
O=C(NCC(c1cccnc1)N1CCN(c2ccccc2)CC1)OCc1ccccc1 (configuration not stated) | . | / | 95.7 | . | .
O=C(N=Nc1c(O)[nH]c2ccc(Br)cc12)c1ccccc1-n1cccc1 | . | . | . | 83.3 | .
COCc1cc(C)nc(OCC(=O)N/N=C\c2cc(C)n(-c3cccc(C(F)(F)F)c3)c2C)c1C#N | . | . | . | . | .
Cc1sc2ncnc(N3CCN(c4ncccn4)CC3)c2c1C | . | / | . | . | .
C=CCN(CC=C)CCOc1cccc(Oc2ccccc2)c1 | . | . | 97 | . | .
Clc1ccc(Nc2nc(NCCN3CCOCC3)nc(N3CCOCC3)n2)cc1 | / | . | . | . | .
COc1ccc(OCC(O)Cn2ccnc2C)cc1 (configuration not stated) | / | . | 67 | . | .
S=C1N(c2ccccc2)CN(C2CCCCC2)CN1c1ccccc1 | / | . | / | / | .
COc1ccc(CNC(=O)c2c([S-])n(-c3ccc(C)cc3)c3cccc[n+]23)cc1 | . | . | . | . | .
Cc1cccc2c1N(CCOc1ccccc1Cl)C(=O)C2=O | . | . | 66.5 | . | .
Cc1ccc(C(=O)N2CC(C)SC2=Nc2cccc(S(=O)(=O)N(C)C)c2)cc1 (configuration not stated) | / | . | 95 | . | .
CCOc1ccc(CNC(=O)c2ccc(Sc3ccc(C)cc3)c(NC(C)=O)c2)cc1 | . | . | 93.5 | . | .
CCOC(=O)Cc1csc(NC(=O)C(C)c2ccc([N+](=O)[O-])cc2)n1 (configuration not stated) | . | . | . | . | .
CC1CCN(S(=O)(=O)c2ccc(NC(=O)Cc3cccs3)cc2)CC1 | . | / | 89 | . | .
O=C(CNS(=O)(=O)c1ccccc1)Nc1cccc([N+](=O)[O-])c1 | . | . | . | . | .
CCOC(=O)C1=C(C)N=c2s/c(=C\c3ccc(OC(C)=O)c(OCC)c3)c(=O)n2C1/C=C/c1ccccc1 (configuration not stated) | / | . | . | . | .
CN(CC(=O)Nc1ccc(N2CCOCC2)cc1)Cc1c(O)ccc2ccccc12 | . | . | . | . | .
COc1ccc(OC)c(S(=O)(=O)N(C)CC(=O)Nc2cc(Cl)ccc2OC)c1 | / | . | 99.6 | . | .
CCCC(C)NC(=O)CSc1nnc2ccccn12 (configuration not stated) | . | . | . | . | .
COc1cc(C(=O)O/N=C(\N)c2cccc([N+](=O)[O-])c2)cc(OC)c1OC | . | . | / | / | .
SMILES | ROMK primary | Cl transport mod | Lmaj promast | WT yeast gro inh | m-calpain inh
c1cc2c(cc1OCCNC1CCCC1)CCC2 | . | . | 75.6 | . | .
Cc1ccc(-c2nc3ccsc3c(=O)[nH]2)cc1 | . | . | . | . | .
COc1ccc(Cl)cc1NC(=S)NCCSc1ccc(C)cc1 | / | . | . | 78 | .
CC(=O)NCCc1nc2ccccc2n1CCOc1cccc(C)c1 | . | . | / | / | .
Fc1ccccc1NC(=S)N(CCN1CCCCC1)Cc1ccco1 | . | . | . | . | .
COc1ccc(Cl)cc1C(=O)Nc1ccc(NC(=O)c2ccco2)cc1 | / | . | . | . | .
Cc1ccc(-c2csc(NC(=O)c3ccc(-c4ccccc4)cc3)n2)o1 | / | / | . | 77.5 | .
Cc1cccc(CN2CCN(Cc3ccc4nonc4c3)CC2CCO)n1 (configuration not stated) | . | / | . | . | .
Cc1ccc(C(C(=O)NC2CCCC2)N(Cc2ccc3c(c2)OCO3)C(=O)Cc2cccs2)cc1 (configuration not stated) | / | . | . | . | .
CCn1c(N2CCN(S(=O)(=O)CC)CC2)nc2ccccc21 | . | / | . | . | .
O=c1oc2ccccc2c(Nc2cccc3cccnc23)c1[N+](=O)[O-] | . | . | . | . | .
CC(OCCN1CCCC1)(c1ccc(F)cc1)c1ccc(F)cc1 | . | / | 100 | . | .
O=C(CC(=O)c1ccccc1O)c1cccc(F)c1 | . | / | 97.8 | . | .
O=C(NCc1cc(Br)cc(Br)c1OC(=O)c1ccccc1[N+](=O)[O-])c1ccccc1 | / | . | . | . | .
NNC(=O)c1nc(Cl)c(Cl)c(N)c1Cl | . | . | / | / | .
CCOc1ccc(C(=O)NC(=S)NC2CCCC2)cc1[N+](=O)[O-] | / | . | 58 | . | .
CCN1CCC(CNCc2cn(-c3ccc(OC)cc3)nc2-c2ccccc2Cl)C1 (configuration not stated) | . | . | 101 | . | .
CCCN(CCC)S(=O)(=O)c1ccc(NC(=O)c2cc(C(=O)OC)cc([N+](=O)[O-])c2)cc1 | . | . | . | . | .
CN(C)CCCSc1nc2ccccc2s1 | . | . | . | . | .
CCOC(=O)C(=NC(C)(C)C)NNc1cc(Cl)ccc1Cl | . | . | . | . | .
O=C(CCCCn1c(=O)c2ccccc2n(Cc2ccccc2)c1=O)NC1CCN(Cc2ccccc2)CC1 | . | . | 73.1 | . | .
O=C(Nc1cccc(-c2cn3cccnc3n2)c1)c1ccco1 | / | . | 100.1 | . | .
CC1CC(=O)c2c(cc3c(-c4c(O)cc(O)c5c(O)c6c(cc45)OC(C)CC6=O)c(O)cc(O)c3c2O)O1 (configuration not stated) | / | -6.1 | . | . | .
COc1ccc(OC)c(NC(=O)CCCN2C(=S)NC(C)(C)CC2C)c1 (configuration not stated) | . | . | 69.9 | . | .
O=C(Cc1ccccc1)Nc1cc(Cl)ccc1Sc1ccccc1 | . | . | 59.8 | . | .
SMILES | ROMK primary | Cl transport mod | Lmaj promast | WT yeast gro inh | m-calpain inh
COCC(=O)NC1CCN(S(=O)(=O)c2cccc(C(C)=O)c2)CC1 | . | / | . | . | .
Cc1cccc(-n2c(=O)c3c(n4cnnc24)-c2ccccc2CC32CCCCC2)c1 | / | . | . | 74 | .
O=C(Cn1cnc([N+](=O)[O-])n1)N/N=C/c1ccc(O)cc1O | . | . | . | . | .
CC(C)NC(=O)NC(=O)COC(=O)c1ncc(Cl)c(Cl)c1Cl | . | . | . | . | .
N#Cc1ccccc1Oc1ccccc1C=O | . | . | 57 | . | .
Cc1nn(-c2ccccc2)c(Cl)c1/C=N/NS(=O)(=O)c1ccc(Br)cc1 | . | . | . | 58.2 | .
O=C(CN1C(=O)c2cccc3cccc1c23)Nc1ccccc1C(=O)NCc1ccco1 | / | / | 82 | . | .
O=C1C2C3C=CC(CC3)C2C(=O)N1/N=C/c1ccccc1O (configuration not stated) | . | . | . | . | .
Cc1ccc(NC(=O)CCCc2nc3ccccc3s2)c(O)c1 | . | . | . | . | .
O=C(/C=C/c1ccccc1Cl)NC(=S)Nc1ccccc1C(=O)NC1CCCCC1 | . | . | 97.7 | . | .
CN(C)Cc1nc2ccccc2c(=O)n1Cc1nc(-c2cccc([N+](=O)[O-])c2)cs1 | . | . | 51.8 | . | .
COc1ccc(C2/C=C\CN(CC(C)(C)C)CC(=O)N2Cc2ccc(F)cc2)cc1 (configuration not stated) | / | . | / | / | .
